For 40 compounds, growth results are on record in PubChem BioAssay (NCI).

This is part of a sample that, as a whole, favours compounds with a hit. Of some 83,000 tested, about 20% had one in any assay.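 The endpoint reported here, percent growth, reads 100 for growth as untreated, 0 for no net growth and -100 for all cells dead.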 Unmarked numbers belong to inactive results. Calls of active or inactive are those of the source.

This experiment deals with IGROV1 ovarian. As to the kind of experiment: NCI-60 one-dose screen, 48 h (100 = growth as untreated, 0 = no growth, -100 = all killed). To be noted: 10 µM. The method, then: Growth inhibition of the IGROV1 human tumor cell line is measured as a screen for anti-cancer activity. Cells are grown in 96 well plates and exposed to the test compound for 48 hours. Compounds are tested at a single concentration, which is 10^-5 M for most compounds. The reported endpoint is percent growth (GI% or GIPRCNT), where numbers from 0 - 100% represent growth inhibition, and numbers from -100% - 0 represent cell death. For example, a value of 40 represents 60% growth inhibition. A value of 0 means no net growth occurred over the course of the experiment. A value of -40 indicates 40% of cells at the beginning of the experiment died by the end of the experiment. A value of -100 means all cells are dead at the end of the experiment.
NCI-60 Human Tumor Cell Lines Screen was performed using the standard one-dose NCI protocol, which is described in more detail at https://dtp.cancer.gov/discovery_development/nci-60/default.htm.
Compounds with GIPRCNT values below 10 were considered active. Activity score was based on GIPRCNT using the following formula: […]
Score is 0 for GIPRCNT values of 100 or above, 50 for GIPRCNT values of 0, and 100 for GIPRCNT values of -100.
Regarding `CN(C1c2ccccc2Oc2ccccc21)S(=O)(=O)c1cc(Cl)ccc1Cl`, the growth is 53.8%. For the compound `COc1cc(-c2c(C#N)c(N)n3c(nc4ccccc43)c2C#N)cc(Br)c1OC`, the growth is 83.5%. With `CCOC(=O)c1sc(NC(=O)c2cc(OC)c(OC)c(OC)c2)nc1C` the figure was -10.1% (active); with `COc1ccccc1NC1=C(N2CCCCC2)C(=O)c2ccccc2C1=O`, 100%; with `O=C(Nc1ccc(OCc2nnc(-c3ccccc3)o2)c(F)c1)Nc1ccc(Cl)c(Cl)c1`, 57.7%. With `CCCCC(CC#N)(CCC)CCC` the figure was 102%.

As for `CCOC(=O)Nc1ccc2c(c1)C(=O)N(CC)c1ccccc1O2`, the growth is 32.1%. Take `COc1ccc2nc(NC(=O)Nc3c(F)cccc3F)sc2c1`: the growth is 114%. With `COc1cc(Nc2ccnc(N3CCN(c4ccnc5cc(Cl)ccc45)CC3)n2)cc(OC)c1` the figure was 3.24% (active); with `CCCCCCCCCCCC(=O)NCCCN(C)C`, 92%.

Regarding `CN(C)CCCN1c2ccccc2Sc2ccc(C(F)(F)F)cc21`, the growth is 17%. With `COc1ccc(C(C)=O)cc1N1C(=O)C2C(C1=O)C1(c3ccccc3)C(=O)C2(c2ccccc2)C(c2ccc(C)cc2)=C1c1ccc(C)cc1` (stereo not given) the figure was 9.07% (active); with `COc1ccc(NC(=O)CCn2cnc3c(cc(-c4ccccc4)n3-c3ccccc3)c2=O)cc1`, 78.9%; with `O=C(Nc1ccc(Oc2ccc(Nc3nc4ccccc4s3)cc2)cc1)Nc1ccc(Cl)c(Cl)c1`, 39.4%. Next, `CC(=O)O[C@H]1CC[C@@]2(C)[C@@H](CC[C@@H]3[C@@H]2CC[C@]2(C)C=C(C=O)C[C@@H]32)C1`: 60.2%. With `COCCNCC(O)Cn1c2ccc(Cl)cc2c2cc(Cl)ccc21` (stereo not given) the figure was -38% (active); with `Cn1c([N+](=O)[O-])cnc1C=C1C(=O)c2ccccc2C1=O`, 13.8%. In the case of `Cc1cc(/C=C2\SC(=Nc3ccccc3)N(C3CCCC3)C2=O)c(C)n1-c1ccc(Cl)cc1`, the growth was -48.6% (active). Next, `CC(=O)c1c(O)cc2c3c1OC(C)(C)C1CCC(C)(CC31)O2` (stereo not given): 96.2%; `Cc1ccc(/C(CS(=O)(=O)c2ccc(C)cc2)=N\O)cc1`: 102%. On to `COc1ccc(-c2[nH]ncc2-c2cc(OC)c(OC)c(OC)c2)cc1`, for which the growth is 28.8%. On to `COc1cc2ccnc(C=O)c2cc1OC`, for which the growth is 70.5%. As to `COc1cc(C(c2c[nH]c3ccccc23)N2CCCC2)ccc1OCc1ccccc1` (stereo not given), the growth is 48.1%. With `Nc1ncc(-c2ccc(C(F)(F)F)cc2)c(NC2CCCCCC2)n1` the figure was 58.6%; with `Cc1nn2c(/C=C3/C(=O)Nc4ccc(Cl)cc43)c(-c3ccccc3)nc2s1`, 3.8% (active). Consider `N#CCC1CCCC1`, for which the growth is 118%. Consider `CCCCCCCCCCCCCCCCn1cc[n+](C)c1`, for which the growth was -67.1% (active). Next, `CCOC(=O)c1ccc(N(C=O)CCC(=O)CCl)cc1`: 2.75% (active); `COc1ccc(-c2nc(-c3nc4ccc(OC)cc4[nH]3)c3ccccn23)cc1`: 57.2%; `COc1cc(-c2nc3ccc(C)cc3[nH]2)ccc1OCc1nnc(-c2ccc(CC(C)C)cc2)o1`: 91.4%. On to `COc1cc(C(=O)n2nc(N)c3c(C)cc(C)nc32)cc(OC)c1OC`, for which the growth is 86%. `COC(=O)[C@]12CC[C@@H](C)[C@H](C)[C@@H]1C1=CC[C@@H]3[C@@]4(C)CC(=O)[C@H](O)[C@@]5(C)COC(=C45)C[C@@]3(C)[C@]1(C)CC2`: the growth is -44.9% (active).

As to `CC(C)OP(=O)(O)c1ncc(-c2ccc(C(F)(F)F)cc2)c(NC2CCCCCC2)n1`, the growth is 62.4%. As for `COc1c(-c2c3sc(=O)[nH]c3nc3c2c(=O)[nH]n3C(C)C)cc2c(c1OC)OCO2`, the growth is 102%. With `CCOC(=O)C1=C(Nc2ccc(OC)cc2)C(N)=NC1=N` the figure was 65%; with `Cc1ccc2c(c1)-c1cc(C)nn1-c1ccc(C#N)cc1O2`, 64.5%.

Turning to `COc1nc2c(c(=O)[nH]1)C(c1ccc(Oc3ccnc4cc(Cl)ccc34)c(OC)c1)C=C(c1cc(OC)c(OC)c(OC)c1)N2` (stereo not given), the growth is 107%. For `O=C(Nc1ccc(OS(=O)(=O)Cc2ccccc2)cc1)C12CC3CC(CC(C3)C1)C2`, the growth is 97.8%. As to `O=S(=O)(NCl)c1ccccc1`, the growth was 107%.

Consider `NCCNc1ccc2cc(-c3nc4ccccc4[nH]3)c(=O)oc2c1`, for which the growth is 99.8%.
